Laboratory results taken from PubChem BioAssay (NCI).
This is part of a sample that, as a whole, favours compounds with a hit. Of some 83,000 tested, about 20% had one in any assay.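 Compound tested at a single concentration for 48 hours in 96-well plates; a percent growth value below 10 was scored as active.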 Activity calls are given as the source filed them.

Tests used:
Test in all cases: NCI-60 one-dose screen, 48 h (100 = growth as untreated, 0 = no growth, -100 = all killed)
Details in all cases: 10 µM unless noted
SR leukemia = system: SR leukemia
RPMI-8226 leukemia = system: RPMI-8226 leukemia
OVCAR-8 ovarian = system: OVCAR-8 ovarian
OVCAR-5 ovarian = system: OVCAR-5 ovarian
OVCAR-4 ovarian = system: OVCAR-4 ovarian
SK-OV-3 ovarian = system: SK-OV-3 ovarian
IGROV1 ovarian = system: IGROV1 ovarian
OVCAR-3 ovarian = system: OVCAR-3 ovarian
HS 578T breast = system: HS 578T breast
NCI/ADR-RES ovarian = system: NCI/ADR-RES ovarian

Measured: growth

O=S(=O)(c1nc(-c2ccc(Br)cc2)oc1-c1ccc(Cl)cc1)N1CCCC(O)C1 (stereo not given)
inactive: SR leukemia 37.2% | RPMI-8226 leukemia 29.7% | OVCAR-8 ovarian 68.4% | OVCAR-5 ovarian 87.8% | OVCAR-4 ovarian 43% | SK-OV-3 ovarian 101% | IGROV1 ovarian 87.8% | OVCAR-3 ovarian 63.1% | HS 578T breast 82.1% | NCI/ADR-RES ovarian 31.3%

CCN(C(=O)CN1C(=O)/C(=C/c2ccco2)SC1=S)C1CCS(=O)(=O)C1 (stereo not given)
inactive: SR leukemia 87.5% | RPMI-8226 leukemia 101% | OVCAR-8 ovarian 101% | OVCAR-5 ovarian 111% | OVCAR-4 ovarian 94.2% | SK-OV-3 ovarian 101% | IGROV1 ovarian 111% | OVCAR-3 ovarian 103% | HS 578T breast 118% | NCI/ADR-RES ovarian 93.6%

Cc1ccc(C2CC(c3ccc(NC(=S)Nc4ccccc4)cc3)=NN2c2ccc(S(N)(=O)=O)cc2)cc1 (stereo not given)
inactive: SR leukemia 17.8% | OVCAR-8 ovarian 26% | OVCAR-5 ovarian 16.2% | OVCAR-4 ovarian 27.1% | SK-OV-3 ovarian 41.5% | IGROV1 ovarian 19.2% | HS 578T breast 31.7%
active: RPMI-8226 leukemia 7.06% | OVCAR-3 ovarian 2.37% | NCI/ADR-RES ovarian 7.5%

COc1ccc(C(=O)NNC(=O)CSc2nc3sc4c(c3c(=O)n2-c2ccc(Cl)cc2)CCCC4)cc1
inactive: SR leukemia 48.2% | RPMI-8226 leukemia 79% | OVCAR-8 ovarian 24.3% | OVCAR-5 ovarian 78.9% | OVCAR-4 ovarian 78.6% | SK-OV-3 ovarian 70.4% | IGROV1 ovarian 89.2% | OVCAR-3 ovarian 106% | HS 578T breast 60.4% | NCI/ADR-RES ovarian 56.9%

C=CCSc1nnc(-c2ccc(-c3nc4ccc(Cl)cc4[nH]3)cc2)o1
inactive: SR leukemia 23.7% | RPMI-8226 leukemia 55.2% | OVCAR-8 ovarian 63.9% | OVCAR-5 ovarian 76.8% | OVCAR-4 ovarian 66.5% | SK-OV-3 ovarian 88.8% | IGROV1 ovarian 59.6% | OVCAR-3 ovarian 34% | HS 578T breast 36.2% | NCI/ADR-RES ovarian 54.3%

CCOC(=O)/C(F)=C/C1CC1C(c1ccccc1)c1ccccc1 (stereo not given)
inactive: SR leukemia 63.3% | RPMI-8226 leukemia 69.5% | OVCAR-8 ovarian 105% | OVCAR-5 ovarian 102% | OVCAR-4 ovarian 87.3% | SK-OV-3 ovarian 148% | IGROV1 ovarian 90.8% | OVCAR-3 ovarian 103% | HS 578T breast 81.3% | NCI/ADR-RES ovarian 89.4%

Cc1ccc(C(=O)Nc2cccc(C(=O)NC(=S)Nc3ccc(S(N)(=O)=O)cc3)c2)cc1
inactive: SR leukemia 79.7% | RPMI-8226 leukemia 82.2% | OVCAR-8 ovarian 51.1% | OVCAR-5 ovarian 91.5% | OVCAR-4 ovarian 31.6% | SK-OV-3 ovarian 77% | IGROV1 ovarian 96.2% | OVCAR-3 ovarian 78.8% | HS 578T breast 63.8% | NCI/ADR-RES ovarian 84.8%

O=C1NC(=S)/C(=C/c2cn(-c3ccccc3)nc2-c2ccccc2)S1
active: RPMI-8226 leukemia 5.49% | HS 578T breast 8.03%
inactive: SR leukemia 83.4% | OVCAR-8 ovarian 31.7% | OVCAR-5 ovarian 47.9% | OVCAR-4 ovarian 25.4% | SK-OV-3 ovarian 35.5% | IGROV1 ovarian 29.1% | OVCAR-3 ovarian 36.7% | NCI/ADR-RES ovarian 18.6%

Cc1ccccc1Nc1nnc(-c2c[nH]c3ccccc23)o1
inactive: SR leukemia 15.5% | OVCAR-8 ovarian 18.9% | OVCAR-5 ovarian 33.4% | OVCAR-4 ovarian 79.9% | SK-OV-3 ovarian 17.6% | IGROV1 ovarian 20.8%
active: RPMI-8226 leukemia 7.25% | OVCAR-3 ovarian 7.3% | HS 578T breast -2.08% | NCI/ADR-RES ovarian -20.2%

COc1ccc(N=Nc2c(N)nn3c(-c4ccc(OC)c(OC)c4)ccnc23)cc1
inactive: SR leukemia 77.7% | RPMI-8226 leukemia 65.6% | OVCAR-8 ovarian 78.8% | OVCAR-5 ovarian 87.1% | OVCAR-4 ovarian 95.5% | SK-OV-3 ovarian 56.4% | IGROV1 ovarian 95.4% | OVCAR-3 ovarian 109% | HS 578T breast 98.4% | NCI/ADR-RES ovarian 79.2%

COc1ccc(/C=C/C(=O)c2ccc(S(=O)(=O)NCCNc3nc(N(C)C)nc(N4CCOCC4)n3)cc2)cc1
inactive: SR leukemia 13.8% | RPMI-8226 leukemia 14% | OVCAR-8 ovarian 98.5% | OVCAR-5 ovarian 95.4% | OVCAR-4 ovarian 94.1% | SK-OV-3 ovarian 101% | IGROV1 ovarian 98.5% | OVCAR-3 ovarian 100% | HS 578T breast 104% | NCI/ADR-RES ovarian 89.7%

Cc1nn(-c2ccccc2)c2nc(C)n(CC(=O)N/N=C/c3ccccc3O)c(=O)c12
inactive: SR leukemia 54.7% | RPMI-8226 leukemia 29.1% | OVCAR-8 ovarian 22% | OVCAR-5 ovarian 46.6% | OVCAR-4 ovarian 31.2% | SK-OV-3 ovarian 25% | IGROV1 ovarian 24.2% | OVCAR-3 ovarian 51.3% | HS 578T breast 55.4% | NCI/ADR-RES ovarian 16.7%

COc1sc(/C=N/NC(=O)c2[nH]c3ccc(Br)cc3c2-c2ccccc2)cc1Br
active: SR leukemia 4.82% | RPMI-8226 leukemia 9.25% | OVCAR-5 ovarian 0.79% | OVCAR-3 ovarian -0.827% | NCI/ADR-RES ovarian -64.9%
inactive: OVCAR-8 ovarian 12% | OVCAR-4 ovarian 41.9% | SK-OV-3 ovarian 40.2% | IGROV1 ovarian 11.8% | HS 578T breast 20.7%
